Laboratory results from PubChem BioAssay (NCATS).
Results filed as inconclusive are left out. Entries that show only a call come without a potency. Unmarked numbers belong to inactive results. The source made the active and inactive calls. The call rests on the fitted dose curve; in most records, active means well fitted curve in the direction sought with a large enough effect; inconclusive means small, poorly fitted or top-dose-only effect, or another doubt; inactive means no such curve, though single readings can be large; an effect the other way counts as inactive or inconclusive.

Assays:
[1] = target: Rap guanine nucleotide exchange factor 3 (Homo sapiens) (UniProt O95398); experiment: Confirmatory qHTS for antagonist of cAMP-regulated guanine nucleotide exchange factor 3 (EPAC1) (AID 1645880); further: nearly all actives have a fitted effect of over 55% in size; further: potency means the concentration at half of the fitted maximal effect
Sequence of Rap guanine nucleotide exchange factor 3 (Homo sapiens) (O95398 whole entry, looked up): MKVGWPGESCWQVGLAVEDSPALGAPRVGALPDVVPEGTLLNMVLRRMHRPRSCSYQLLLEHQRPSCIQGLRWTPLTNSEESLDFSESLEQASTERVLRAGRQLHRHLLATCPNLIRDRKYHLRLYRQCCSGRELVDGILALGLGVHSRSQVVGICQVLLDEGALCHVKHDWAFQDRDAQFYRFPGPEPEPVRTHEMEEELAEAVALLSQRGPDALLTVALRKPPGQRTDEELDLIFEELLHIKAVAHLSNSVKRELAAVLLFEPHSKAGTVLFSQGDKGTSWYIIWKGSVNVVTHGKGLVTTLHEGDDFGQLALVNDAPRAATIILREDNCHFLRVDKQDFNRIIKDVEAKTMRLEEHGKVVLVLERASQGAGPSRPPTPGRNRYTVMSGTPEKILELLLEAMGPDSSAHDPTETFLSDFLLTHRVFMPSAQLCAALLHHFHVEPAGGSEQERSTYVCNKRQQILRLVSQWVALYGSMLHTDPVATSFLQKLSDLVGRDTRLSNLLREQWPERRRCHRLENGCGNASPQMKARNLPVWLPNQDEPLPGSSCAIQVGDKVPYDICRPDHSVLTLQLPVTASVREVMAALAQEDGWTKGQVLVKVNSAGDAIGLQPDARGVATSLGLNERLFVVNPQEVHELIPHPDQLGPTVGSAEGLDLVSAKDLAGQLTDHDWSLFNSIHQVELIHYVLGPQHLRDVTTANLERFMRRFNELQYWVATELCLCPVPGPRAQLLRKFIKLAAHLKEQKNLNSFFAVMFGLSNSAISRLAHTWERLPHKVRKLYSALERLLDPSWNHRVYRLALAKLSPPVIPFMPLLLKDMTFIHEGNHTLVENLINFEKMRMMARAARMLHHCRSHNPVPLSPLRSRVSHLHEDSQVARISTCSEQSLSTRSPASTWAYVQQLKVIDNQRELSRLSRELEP
In short: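 Released BODIPY-GDP fluoresces less than Rap1-bound BODIPY-GDP; the signal is followed at 480/540 nm at 5-min intervals over 30 min, after 5 min at room temperature. Reactions contain 100 nM EPAC1, 250 nM RAP1B-BODIPY-GDP and 50 uM GDP; results are normalized to ATA and DMSO.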

[2] = target: Rap guanine nucleotide exchange factor 3 (Homo sapiens) (UniProt O95398); experiment: Confirmatory qHTS for agonist of cAMP-regulated guanine nucleotide exchange factor 3 (EPAC1) (AID 1645881);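 further: EPAC1 catalysed release of BODIPY-GDP from Rap1B seen as fluorescence loss; nearly all actives have a fitted effect of over 75% in size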
[3] = target: Rap guanine nucleotide exchange factor 4 (Homo sapiens) (UniProt Q8WZA2); experiment: Confirmatory qHTS for agonist of cAMP-regulated guanine nucleotide exchange factor 4 (EPAC2) (AID 1645884);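 further: nucleotide exchange releases bodipy-GDP from Rap1 and this lowers its fluorescence; nearly all actives have a fitted effect of over 65% in size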
Sequence of Rap guanine nucleotide exchange factor 4 (Homo sapiens) (Q8WZA2 whole entry, looked up): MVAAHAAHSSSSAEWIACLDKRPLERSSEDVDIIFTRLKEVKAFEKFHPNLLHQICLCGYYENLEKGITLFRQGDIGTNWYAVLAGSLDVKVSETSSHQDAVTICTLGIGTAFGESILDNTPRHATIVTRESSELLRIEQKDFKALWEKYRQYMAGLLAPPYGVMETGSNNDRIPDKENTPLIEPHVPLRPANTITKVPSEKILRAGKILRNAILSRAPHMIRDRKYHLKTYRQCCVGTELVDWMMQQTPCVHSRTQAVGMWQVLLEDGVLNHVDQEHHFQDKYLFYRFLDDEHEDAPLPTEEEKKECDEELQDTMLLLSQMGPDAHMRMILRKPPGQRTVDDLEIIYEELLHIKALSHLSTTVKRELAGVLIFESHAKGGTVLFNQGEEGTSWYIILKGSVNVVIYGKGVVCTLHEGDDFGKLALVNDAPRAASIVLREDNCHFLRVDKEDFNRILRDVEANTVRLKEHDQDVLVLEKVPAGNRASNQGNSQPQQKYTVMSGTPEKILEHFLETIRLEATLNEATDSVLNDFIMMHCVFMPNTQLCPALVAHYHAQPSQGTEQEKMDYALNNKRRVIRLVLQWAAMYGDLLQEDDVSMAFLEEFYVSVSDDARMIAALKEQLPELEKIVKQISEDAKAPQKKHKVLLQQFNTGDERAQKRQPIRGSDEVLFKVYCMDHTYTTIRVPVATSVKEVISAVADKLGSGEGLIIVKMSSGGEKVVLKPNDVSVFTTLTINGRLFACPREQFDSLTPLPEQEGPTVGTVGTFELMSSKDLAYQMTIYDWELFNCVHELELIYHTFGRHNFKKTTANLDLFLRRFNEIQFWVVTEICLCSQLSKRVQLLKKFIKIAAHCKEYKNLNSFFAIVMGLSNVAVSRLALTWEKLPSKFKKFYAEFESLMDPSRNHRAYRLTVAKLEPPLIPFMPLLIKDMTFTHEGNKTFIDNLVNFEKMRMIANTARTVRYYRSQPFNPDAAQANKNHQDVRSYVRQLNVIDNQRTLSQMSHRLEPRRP

[4] = target: Rap guanine nucleotide exchange factor 4 (Homo sapiens) (UniProt Q8WZA2); experiment: Confirmatory qHTS for antagonist of cAMP-regulated guanine nucleotide exchange factor 4 (EPAC2) (AID 1645885); further: nearly all actives have a fitted effect of over 25% in size; further: potency means the concentration at half of the fitted maximal effect
[5] = target: Rap guanine nucleotide exchange factor 3 (Homo sapiens) (UniProt O95398); experiment: Counterscreen qHTS for antagonist of cAMP-regulated guanine nucleotide exchange factor 3 (EPAC1) (AID 1645888)
In short: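 Measured: fluorescence of BODIPY-GDP bound to Rap1B, which falls as exchange proceeds. Conditions include 50 uM competing GDP, 5 and 30 min reads, and a later cAMP challenge for antagonist detection.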

For `CN1CCN(CCC(=O)Nc2ccc(Cl)cc2)CC1`, the Potency [1] was “inactive”, the Potency [2] was “inactive” and the Potency [3] was “inactive”. The Potency [4] was “inactive” and the Potency [5] was “inactive”.
In the case of `CC1(C)Cc2c(C#N)c(N3CCN(C(=O)c4ccccc4Cl)CC3)nc(-c3ccco3)c2CS1`, the Potency [1] is reported as 26.9 µM (active), the Potency [2] is reported as “inactive” and the Potency [3] is reported as “inactive”. The Potency [4] was “inactive” and the Potency [5] was “inactive”.
`O=C1NC(=O)C(c2ccccc2)(c2ccccc2)N1S(=O)(=O)c1ccccc1` was tested, and the Potency [1] was “inactive”, the Potency [2] was “inactive” and the Potency [3] was “inactive”. For the same compound, the Potency [4] was “inactive” and the Potency [5] was “inactive”.
For `COc1cc(SC)ccc1C(=O)N(Cc1ccccc1)c1ccccc1`, the Potency [1] was “inactive”, the Potency [2] was “inactive” and the Potency [3] was “inactive”. For the same compound, the Potency [4] was 23.9 µM (active) and the Potency [5] was “inactive”.
`Cc1ccc(C(=O)Nc2ccccc2Oc2ccccc2)o1` was tested, and the Potency [1] was “inactive”, the Potency [2] was “inactive” and the activation [3] was 4.96% [at 17.1 µM, percent relative to cAMP agonist control]. For the same compound, the Potency [4] was “inactive” and the activity change, negative = inhibition [5] was 1.6% [at 30.8 µM].
With `CC(=Cc1ccccc1)C=C1SC(=S)N(CCCC(=O)Nc2ccc(C(=O)O)c(O)c2)C1=O` the Potency [1] was 37.9 µM (active), the Potency [2] was “inactive” and the Potency [3] was “inactive”. The Potency [4] was “inactive” and the Potency [5] was “inactive”.
For `Cc1ccc2c(c1)c1c(c(=O)n(-c3cccc(Cl)c3)c(=O)n1C)n2C`, the Potency [1] was “inactive”, the Potency [2] was “inactive” and the Potency [3] was “inactive”. For the same compound, the Potency [4] was “inactive” and the Potency [5] was “inactive”.
With `CCOC(=O)C1=C(N)OC2=C(C(=O)CC(C)(C)C2)C1c1ccc(CC)s1` (stereo not given) the Potency [1] was “inactive”, the Potency [2] was “inactive” and the Potency [3] was “inactive”. The Potency [4] was “inactive” and the Potency [5] was “inactive”.
For `CCN(CC(=O)Nc1ccccc1C(F)(F)F)C(=O)c1cc2c(s1)CCCCC2`, the Potency [1] was “inactive”, the Potency [2] was “inactive” and the Potency [3] was “inactive”. The Potency [4] was “inactive” and the Potency [5] was “inactive”.
`C=CCOc1ccc(/C=C2\SC(=S)N(NS(=O)(=O)c3ccccc3)C2=O)cc1` was tested, and the Potency [1] was 47.8 µM (active), the Potency [2] was “inactive” and the Potency [3] was “inactive”. The Potency [4] was 42.6 µM (active) and the Potency [5] was “inactive”.
For `Cc1nn(-c2ccccc2)c(C)c1NC(=O)COC(=O)Cc1cccc(C(F)(F)F)c1`, the Potency [1] was “inactive”, the Potency [2] was “inactive” and the Potency [3] was “inactive”. For the same compound, the Potency [4] was “inactive” and the Potency [5] was “inactive”.
For `CCc1cccc2sc(NC(=O)c3ccc(N4C(=O)CCC4=O)cc3)nc12`, the Potency [1] was “inactive”, the Potency [2] was “inactive” and the Potency [3] was “inactive”. For the same compound, the Potency [4] was “inactive” and the Potency [5] was “inactive”.
With `O=C1C(=Cc2cn(-c3ccccc3)nc2-c2ccc(OCc3ccccc3)cc2)SC(=S)N1CCS(=O)(=O)O` the Potency [1] was 33.8 µM (active), the Potency [2] was “inactive” and the Potency [3] was “inactive”. For the same compound, the Potency [4] was “inactive” and the Potency [5] was “inactive”.
For `CC(C)Cc1csc(NC(=O)c2ccc(Cl)cc2)c1C(=O)O`, the Potency [1] was “inactive”, the Potency [2] was “inactive” and the activation [3] was 0% [at 17.1 µM, percent relative to cAMP agonist control]. For the same compound, the Potency [4] was “inactive” and the activity change, negative = inhibition [5] was -11.2% [at 30.8 µM].
For `COc1ccc(CCNC(=O)CSc2nc3nc(C)c(Cc4ccc(C)cc4)c(C)n3n2)cc1OC`, the Potency [1] was “inactive”, the Potency [2] was “inactive” and the Potency [3] was “inactive”. The Potency [4] was “inactive” and the Potency [5] was “inactive”.
`Cc1ccc2nc3sc(C(=O)NCc4ccco4)c(N)c3cc2c1` was tested, and the Potency [1] was “inactive”, the Potency [2] was “inactive” and the activation [3] was 2.22% [at 17.1 µM, percent relative to cAMP agonist control]. For the same compound, the Potency [4] was “inactive” and the activity change, negative = inhibition [5] was 3.21% [at 30.8 µM].
`COc1ccccc1C(=O)NC(=O)Cn1nc(C)c([N+](=O)[O-])c1C` was tested, and the Potency [1] was “inactive”, the Potency [2] was “inactive” and the activation [3] was 4.27% [at 17.1 µM, percent relative to cAMP agonist control]. For the same compound, the Potency [4] was “inactive” and the activity change, negative = inhibition [5] was 11.7% [at 30.8 µM].
In the case of `CCOC(=O)COc1ccc(Br)cc1/C=C\c1[nH]c(=O)[nH]c(=O)c1[N+](=O)[O-]`, the Potency [1] is reported as 20 µM (active), the Potency [2] is reported as “inactive” and the activation [3] is reported as 4.81% [at 17.1 µM, percent relative to cAMP agonist control]. For the same compound, the Potency [4] was “inactive” and the activity change, negative = inhibition [5] was -24.7% [at 30.8 µM].
With `NC(=O)COC(=O)c1ccc(Cl)c(S(=O)(=O)N(Cc2ccccc2)c2ccc(Cl)cc2)c1` the Potency [1] was “inactive”, the Potency [2] was “inactive” and the activation [3] was 4.76% [at 17.1 µM, percent relative to cAMP agonist control]. The Potency [4] was “inactive” and the activity change, negative = inhibition [5] was -4.28% [at 30.8 µM].
In the case of `COc1ccc(C(=O)NCc2ccc3c(c2)CCN3C(=O)c2ccc(C)cc2)cc1`, the Potency [1] is reported as “inactive”, the Potency [2] is reported as “inactive” and the Potency [3] is reported as “inactive”. The Potency [4] was “inactive” and the Potency [5] was “inactive”.
With `O=C1CC(c2ccccc2)=C(c2ccccc2)C1` the Potency [1] was “inactive”, the Potency [2] was “inactive” and the activation [3] was -2.19% [at 17.1 µM, percent relative to cAMP agonist control]. The Potency [4] was “inactive” and the activity change, negative = inhibition [5] was 8.98% [at 30.8 µM].
For `CC1=CC2=NC(=O)/C(=C\c3cccn3CCOc3ccc(C)c(C)c3)C(=N)N2O1`, the Potency [1] was “inactive”, the Potency [2] was “inactive” and the Potency [3] was “inactive”. The Potency [4] was “inactive” and the Potency [5] was “inactive”.
